According to PubChem BioAssay (NCI):
Compounds without any hit were thinned out: in the full panel of roughly 79,000, 15% have a hit. Calls of active or inactive are those of the source. No stated cut-off is given here; in the data, active means growth inhibition above about 70%; inactive means the rest.

Assays:
[1] = NCI Yeast Anticancer Drug Screen. Data for the rad52 strain (AID 147);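 further: 0% = growth of vehicle-treated control cultures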; settings: S. cerevisiae rad52 mutant growth inhibition, stronger effect = higher value
How it was run: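 Inhibition of yeast growth, referenced to vehicle controls, was the measured output for a strain with defective DNA damage repair.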

[2] = NCI Yeast Anticancer Drug Screen. Data for the wt1 strain (AID 149);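 further: 0% = growth of vehicle-treated wt1 cultures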; settings: S. cerevisiae wt1 strain (SPY 50644) growth inhibition, stronger effect = higher value
How it was run: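 The wt1 strain was treated with compounds, and growth was compared with vehicle-treated cultures to give inhibition.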

[3] = NCI Yeast Anticancer Drug Screen. Data for the rad50EPP+ strain (AID 151);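 further: 0% = growth of vehicle-treated control cultures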; settings: S. cerevisiae rad50 mutant strain, stronger effect = higher value
How it was run: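 Genetically defined yeast (rad50EPP+, DNA damage repair alteration) is grown with compound, and inhibition of growth is expressed relative to vehicle-treated controls.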

[4] = NCI Yeast Anticancer Drug Screen. Data for the mgt1 strain (AID 153); settings: S. cerevisiae mgt1 mutant growth inhibition, stronger effect = higher value
How it was run: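 In the mgt1 strain, test compounds were added and growth inhibition was determined relative to vehicle-treated controls.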

[5] = NCI Yeast Anticancer Drug Screen. Data for the rad50 strain (AID 155);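 further: 0% = growth of vehicle-only cultures of the same strain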; settings: S. cerevisiae rad50 strain growth inhibition, stronger effect = higher value
How it was run: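 Cells are treated with compound, grown, and their growth is then scored against vehicle-only cultures of the same repair-deficient yeast strain.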

[6] = NCI Yeast Anticancer Drug Screen. Data for the mec2-1 strain (AID 157); settings: S. cerevisiae mec2-1 strain, stronger effect = higher value
How it was run: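 Each compound was tested on mec2-1 yeast, a strain altered in DNA damage repair or cell cycle control. Growth inhibition is reported relative to vehicle.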

[7] = NCI Yeast Anticancer Drug Screen. Data for the rad14 strain (AID 159);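 further: 0% = growth of vehicle-treated control cultures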; settings: S. cerevisiae rad14 strain growth inhibition, stronger effect = higher value
How it was run: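 Readout: yeast growth inhibition, referenced to vehicle-only cultures. Strain bears a defined alteration in DNA damage repair.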

[8] = NCI Yeast Anticancer Drug Screen. Data for the sgs1 mgt1 strain (AID 161);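 further: 0% = growth of cultures given vehicle only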; settings: S. cerevisiae sgs1 mgt1 strain, stronger effect = higher value
How it was run: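 Read-out: growth inhibition vs vehicle controls. Cells: mutant yeast strain deficient in DNA damage repair.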

[9] = NCI Yeast Anticancer Drug Screen. Data for the CLN2oe strain (AID 163);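 further: 0% = growth of vehicle-only control cultures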; settings: S. cerevisiae CLN2oe strain, stronger effect = higher value
How it was run: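 First, the altered yeast strain was treated with each compound; second, its growth was measured; finally, inhibition was derived by comparison with vehicle controls.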

[10] = NCI Yeast Anticancer Drug Screen. Data for the cln2 rad14 strain (AID 165);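 further: 0% = growth equal to vehicle treated cultures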; settings: S. cerevisiae cln2 rad14 strain, stronger effect = higher value
How it was run: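 Test compounds were added to cln2 rad14 yeast cultures; inhibition of growth was then determined by comparison with vehicle treatment.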

[11] = NCI Yeast Anticancer Drug Screen. Data for the bub3 strain (AID 167); settings: S. cerevisiae bub3 mutant strain, stronger effect = higher value
How it was run: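 Part of a panel of yeast mutants defective in DNA damage repair or cell cycle regulation. Each strain is grown with compound, and inhibition is calculated relative to solvent-treated cultures.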

[12] = NCI Yeast Anticancer Drug Screen. Data for the wt2 strain (AID 169);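 further: 0% = growth of vehicle-treated yeast cultures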; settings: S. cerevisiae wt2 strain growth inhibition, stronger effect = higher value
How it was run: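 The panel's yeast strains carry defined changes in DNA repair or cell cycle genes. Each strain is grown with compound, and growth loss is scored relative to vehicle.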

[13] = NCI Yeast Anticancer Drug Screen. Data for the mlh1 strain (AID 171);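 further: 0% = growth of vehicle-treated control cultures of the same strain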; settings: S. cerevisiae mlh1 strain growth inhibition, stronger effect = higher value
How it was run: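 Inhibition values reflect reduced yeast growth in the presence of compound, referenced to vehicle controls, using a strain chosen for its alteration in DNA repair or cell cycle control.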

[14] = NCI Yeast Anticancer Drug Screen. Data for the sgs1 strain (AID 173);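 further: 0% = growth of vehicle-only control cultures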; settings: S. cerevisiae sgs1 mutant, stronger effect = higher value
How it was run: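 Vehicle-treated cultures served as reference for growth inhibition of a yeast strain altered in DNA damage repair or cell cycle control after compound exposure.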

[15] = NCI Yeast Anticancer Drug Screen. Data for the mlh1 rad18 strain (AID 175); settings: S. cerevisiae mlh1 rad18 strain growth inhibition, stronger effect = higher value
How it was run: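 Inhibition values reflect reduced growth of mutant yeast versus vehicle-treated controls following compound exposure; the mutations affect DNA damage repair.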

[16] = NCI Yeast Anticancer Drug Screen. Data for the rad18 strain (AID 177); settings: S. cerevisiae rad18 mutant growth inhibition, stronger effect = higher value
How it was run: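 Steps: expose repair-mutant yeast to compound; measure growth; express as inhibition relative to vehicle control.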

[17] = at 5.0 µM (retest, dose inferred, filed as 0.5)
[18] = at 50.0 µM (retest, dose inferred, filed as 5.0)

Measured: growth inhibition

COC(=O)c1cnc(Cl)c([N+](=O)[O-])c1
active: [1]; at 11.0 µM 94% | [1]; at 33.0 µM 98% | [1]; at 100.0 µM 99% | [2]; at 11.0 µM 82% | [2]; at 33.0 µM 99% | [2]; at 100.0 µM 99% | [3]; at 11.0 µM 93% | [3]; at 33.0 µM 98% | [3]; at 100.0 µM 99% | [4]; at 11.0 µM 92% | [4]; at 33.0 µM 99% | [4]; at 100.0 µM 99% | [5]; at 3.7 µM 75% | [5]; [17] 79% | [5]; at 11.0 µM 97% | [5]; at 33.0 µM 99% | [5]; [18] 98% | [5]; at 50.0 µM 99.5% | [5]; at 100.0 µM 99% | [6]; at 11.0 µM 72% | [6]; at 33.0 µM 98% | [6]; [18] 99% | [6]; at 50.0 µM 99.5% | [6]; at 100.0 µM 99% | [7]; at 33.0 µM 97% | [7]; at 100.0 µM 99% | [8]; [18] 99% | [8]; at 50.0 µM 99.3% | [9]; at 33.0 µM 97% | [9]; at 100.0 µM 99% | [10]; [18] 98% | [10]; at 50.0 µM 94.8% | [11]; at 11.0 µM 85% | [11]; at 33.0 µM 98% | [11]; [18] 99% | [11]; at 50.0 µM 98.9% | [11]; at 100.0 µM 99% | [12]; at 11.0 µM 88% | [12]; at 33.0 µM 99% | [12]; at 100.0 µM 99% | [13]; at 11.0 µM 92% | [13]; at 33.0 µM 99% | [13]; at 100.0 µM 100% | [14]; at 11.0 µM 88% | [14]; at 33.0 µM 98% | [14]; at 100.0 µM 99% | [15]; [17] 72% | [15]; [18] 98% | [15]; at 50.0 µM 98.5% | [16]; at 11.0 µM 95% | [16]; at 33.0 µM 98% | [16]; at 100.0 µM 99%
inactive: [1]; at 1.2 µM 17% | [1]; at 3.7 µM 53% | [2]; at 1.2 µM 6% | [2]; at 3.7 µM 15% | [3]; at 1.2 µM 14% | [3]; at 3.7 µM 48% | [4]; at 1.2 µM 2% | [4]; at 3.7 µM 23% | [5]; at 1.2 µM 22% | [6]; at 1.2 µM 5% | [6]; at 3.7 µM 10% | [6]; [17] 41% | [7]; at 1.2 µM 2% | [7]; at 3.7 µM 18% | [7]; at 11.0 µM 39% | [8]; [17] 47% | [9]; at 1.2 µM 0% | [9]; at 3.7 µM 5% | [9]; at 11.0 µM 48% | [10]; [17] 2% | [11]; at 1.2 µM 2% | [11]; at 3.7 µM 7% | [11]; [17] 24% | [12]; at 1.2 µM 4% | [12]; at 3.7 µM 20% | [13]; at 1.2 µM 3% | [13]; at 3.7 µM 11% | [14]; at 1.2 µM 5% | [14]; at 3.7 µM 20% | [16]; at 1.2 µM 4% | [16]; at 3.7 µM 29%

CCC(OC(C)=O)C1CC(C(C)C)CCC1C (stereo unspecified)
inactive: [1]; at 1.2 µM 1% | [1]; at 3.7 µM 2% | [1]; at 11.0 µM 4% | [1]; at 33.0 µM -73% | [1]; at 100.0 µM 22% | [2]; at 1.2 µM -1% | [2]; at 3.7 µM -1% | [2]; at 11.0 µM -2% | [2]; at 33.0 µM 2% | [2]; at 100.0 µM 44% | [3]; at 1.2 µM 0% | [3]; at 3.7 µM 0% | [3]; at 11.0 µM 15% | [3]; at 33.0 µM 46% | [4]; at 1.2 µM -1% | [4]; at 3.7 µM 0% | [4]; at 11.0 µM 0% | [4]; at 33.0 µM 5% | [5]; at 1.2 µM 4% | [5]; at 3.7 µM -43% | [5]; [17] 3% | [5]; at 11.0 µM 5% | [5]; at 33.0 µM 4% | [5]; [18] 9% | [5]; at 50.0 µM -15.1% | [5]; at 100.0 µM 53% | [6]; at 1.2 µM 2% | [6]; at 3.7 µM 3% | [6]; [17] 4% | [6]; at 11.0 µM 6% | [6]; at 33.0 µM 9% | [6]; [18] 34% | [6]; at 50.0 µM 24.2% | [7]; at 1.2 µM 0% | [7]; at 3.7 µM 0% | [7]; at 11.0 µM 5% | [7]; at 33.0 µM 17% | [8]; [17] -7% | [8]; [18] 39% | [8]; at 50.0 µM 21.8% | [9]; at 1.2 µM -4% | [9]; at 3.7 µM -5% | [9]; at 11.0 µM 2% | [9]; at 33.0 µM 0% | [9]; at 100.0 µM 5% | [10]; [17] 9% | [11]; at 1.2 µM -2% | [11]; at 3.7 µM -1% | [11]; [17] 0% | [11]; at 11.0 µM -3% | [11]; at 33.0 µM -2% | [11]; [18] 29% | [11]; at 50.0 µM 21.4% | [12]; at 1.2 µM -1% | [12]; at 3.7 µM 7% | [12]; at 11.0 µM 0% | [12]; at 33.0 µM -3% | [12]; at 100.0 µM 40% | [13]; at 1.2 µM 0% | [13]; at 3.7 µM 1% | [13]; at 11.0 µM 4% | [13]; at 33.0 µM 8% | [13]; at 100.0 µM 54% | [14]; at 1.2 µM -1% | [14]; at 3.7 µM 1% | [14]; at 11.0 µM 6% | [14]; at 33.0 µM 18% | [15]; [17] -1% | [15]; [18] 19% | [15]; at 50.0 µM 27.6% | [16]; at 1.2 µM 2% | [16]; at 3.7 µM 2% | [16]; at 11.0 µM 4% | [16]; at 33.0 µM 11%
active: [3]; at 100.0 µM 96% | [4]; at 100.0 µM 82% | [6]; at 100.0 µM 76% | [7]; at 100.0 µM 99% | [10]; [18] 73% | [10]; at 50.0 µM 72.2% | [11]; at 100.0 µM 84% | [14]; at 100.0 µM 95% | [16]; at 100.0 µM 83%
